The list is not random: actives were taken first. Their share in the collection is about 19%.
HT1080 IDH1KD tx: qHTS for induction of synthetic lethality in tumor cells producing 2HG: qHTS for the HT-1080-IDH1KD cell line; Potency, µM (series often up to 46.1 µM), inactives show at the top dose activity, negative = toxicity, most hits filed as cytotoxic; hit rate 2% among 360,000; HT-1080 IDH1 knockdown viability, ATP luminescence, 48 h;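 further: potency means the concentration at half of the fitted maximal effect; 0% = DMSO wells and -100% = cell-free medium wells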
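Knockdown cells (IDH1KD HT-1080) received compounds 2 h after plating at 750 cells/well and were kept 48 h at 37 °C in 5% FBS RPMI. A CellTiter-Glo luminescence read gave % activity for curve fitting.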
HT1080NT lethal: qHTS for induction of synthetic lethality in tumor cells producing 2HG: qHTS for the HT-1080-NT fibrosarcoma cell line; HT-1080-NT fibrosarcoma viability, CellTiter-Glo ATP luminescence, 48 h; Potency, µM (highest dose often 46.1 µM), without a hit: top-dose activity, negative = less viability, actives largely listed as cytotoxic; hit rate 1.6% among 360,000;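 further: NT is the 2HG producing partner of a matched IDH1 knockdown line; potency means the concentration at half of the fitted maximal effect; 0% = DMSO-treated cells and -100% = media-only wells without cells; nearly all actives have a fitted effect of over 55% in size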
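Viability of the 2HG-overproducing fibrosarcoma line after 48 hours of compound exposure at 37 degrees C was determined by luminescence with CellTiter-Glo, and concentration-effect curves were then fitted and categorized.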
IL-1B inflam inh: qHTS for Inhibitors of Inflammasome Signaling: IL-1-beta AlphaLISA Primary Screen | THP-1 LPS/ATP IL-1B secretion, AlphaLISA, 16 h; active compounds read low | activity change, % at 57.5 µM | hit rate 4.7% among 360,000 | AID 743279, 2014; in the data active means activity change below about -50%; inconclusive means mostly about -30% to -49%
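Secreted IL-1B measured by AlphaLISA bead assay after 16 h compound exposure of THP-1 cells; compounds (final up to 57.5 uM) added 1 h before LPS (250 ng/mL) and ATP (1.25 mM) stimulation; lower signal means less secretion.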
DT40 TDP1 no CPT: qHTS for Inhibitors of human tyrosyl-DNA phosphodiesterase 1 (TDP1): qHTS in cells in absence of CPT | hit rate 15% among 420,000 | Potency, µM (top dose mostly 46.2 µM), inactives show at the highest dose activity change, negative = growth inhibition, actives largely listed as inhibitors | DT40 Tdp1-/- hTDP1 cells, no CPT, ATP luminescence, 48 h; further: potency means the concentration at half of the fitted maximal effect; nearly all actives have a fitted effect of over 55% in size
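A cellular qHTS used chicken DT40 cells lacking endogenous Tdp1 but carrying stably transfected human TDP1. Compounds were applied without camptothecin, and cell growth kinetics were judged by ATP-dependent luminescence after ≥48 hr.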
TDP1 cell CPT: qHTS for Inhibitors of human tyrosyl-DNA phosphodiesterase 1 (TDP1): qHTS in cells in presence of CPT | chicken DT40 Tdp1-/-;hTDP1 cells + 20 nM CPT, ATP luminescence, 48 h | Potency, µM (top dose mostly 46.2 µM), without a hit: top-dose activity change, negative = growth inhibition, hits mostly inhibitors | hit rate 12% among 420,000; further: potency means the concentration at half of the fitted maximal effect; nearly all actives have a fitted effect of over 55% in size
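Cell growth measured by CellTiter-Glo luminescence after a minimum 48 h, 37 C compound exposure with 20 nM CPT in Tdp1-knockout DT40 cells stably expressing hTDP1, seeded 400/well; qHTS titration format.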
Numbers without * were called inactive; i = inactive; ? = inconclusive; . = no result given; [ ] = remark or other dose. Unless noted, the call rests on the fitted dose curve; in most records, active means well fitted curve in the direction sought with a large enough effect; inconclusive means small, poorly fitted or top-dose-only effect, or another doubt; inactive means no such curve, though single readings can be large; an effect the other way counts as inactive or inconclusive. Unless noted, on the % scale 0 is the no-effect control and ±100 the full control effect.

SMILES	HT1080 IDH1KD tx	HT1080NT lethal	IL-1B inflam inh	DT40 TDP1 no CPT	TDP1 cell CPT
CCOC(=O)CNC(=O)N(C)[C@H]1C[C@H]2c3[nH]c4ccccc4c3CCN2C(=O)[C@H]1[C@H](C)O	23.7%	?	14.1	-14.9%	-4.8%
CCCCC1=NN(C(=O)c2ccco2)C(O)(C(F)(F)F)C1 (centres undefined)	?	-25.4%	41.8	0.517µM*	0.517µM*
O=C1c2ccccc2C(c2nnnn2-c2ccc3c(c2)OCCO3)N1Cc1cccnc1 (centres undefined)	6.3%	17.0%	22.8	?	-29.7%
CCn1c(/C=C/c2ccccc2Cl)nc2ccccc2c1=O	0.0%	-4.8%	?	16.4µM*	?
CCn1c2ccccc2c2cnc(N=CN(C)C)c(C#N)c21	-0.6%	-4.1%	-9.4	14.6µM*	?
CCOC(=O)c1[nH]cnc1C(=O)NC1CCN(C(=O)OC(C)(C)C)CC1	-6.4%	0.0%	25.2	-15.9%	-4.8%
O=C(COc1ccc(C(=O)NCCN2CCOCC2)cc1)Nc1cccc(C(F)(F)F)c1	-5.8%	-4.1%	15.2	?	-6.8%
COc1ccc(NC(=O)COc2cccc3c2OC(C)(C)C3)c(OC)c1	-26.6%	-5.3%	7.8	16.4µM*	?
CC1(C)C(=O)Nc2ccccc2N1C(=O)CSc1nc(-c2ccccc2)cs1	-21.8%	-4.7%	?	14.6µM*	?
CC(=O)Nc1ccc(NC(=O)CCc2c(C)noc2C)cc1	4.5%	3.1%	23.6	12.4%	0.9%
O=S(=O)(c1ccccc1)N1CCC(n2nnc3cc(F)ccc32)CC1	-26.8%	-26.4%	-5.1	-14.0%	?
Cc1ccc(S(=O)c2ccc([N+](=O)[O-])c3nonc23)cc1 (centres undefined)	-5.3%	-12.2%	?	3.26µM*	2.59µM*
O=C/C=C/c1c(-c2ccccc2)cc2oc3ccccc3cc1-2	20.6µM*	-29.0%	-98.8*	18.4µM*	?
CC1CCCN(C(=O)Cn2nnc(-c3ccc(S(C)(=O)=O)cc3)n2)C1 (centres undefined)	7.3%	-0.2%	6.4	-1.4%	-3.5%
Cc1cccc(-n2c(C)cc(/C=N\NC(=O)c3ccco3)c2C)c1	10.1%	3.9%	-14.8	?	?
Cc1nn(C)cc1S(=O)(=O)N1CCN(c2ccccc2F)CC1	-0.6%	-5.3%	i	-22.5%	-19.2%
Cc1ccc(NC(=O)C2CCCN(C(=O)c3ccc(Cl)cc3)C2)cc1S(=O)(=O)N1CCOCC1 (centres undefined)	-2.2%	-8.6%	-19.2	16.4µM*	20.6µM*
CCc1ccc(-n2cnc3cc(C(=O)NCC(OC)OC)ccc32)cc1	7.1%	7.5%	?	14.1%	-20.5%
O=C(CN1C2=NCCCN2c2ccccc21)c1ccc(Cl)cc1Cl	-28.2%	-18.0%	-19.3	14.6µM*	20.6µM*
COc1ccc(CCNC(=O)Nc2nc(C(N)C3CCCCC3)cs2)cc1OC (centres undefined)	?	?	-52.3*	?	?
CCn1cc(C(=O)Nc2ncccc2O)c(=O)c2cc(F)c(N3CCN(C(=O)c4ccco4)CC3)cc21	6.6%	4.7%	-1.3	8.2µM*	13µM*

Assay outcomes: PubChem BioAssay, National Center for Advancing Translational Sciences (NCATS)
